The subject of assay [1] is Wnt5a (protein binding on small-molecule microarray). Description: Wnt5a binders on small-molecule microarray, primary screen, biophysical, 635/667 nm fluorescence (AID 1142).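 Also: fluorescence read at 667 nm with signal to noise per printed feature.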 The settings on record: 635 nm fluorescence, higher = more signal.
A short description of assay [2]: cell viability in Huh7 cells, primary screen, cytotoxicity control for HCV replication inhibitor project, CellTiter-Glo luminescence, basal, 48 h (AID 1143).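 Also: Huh7 hepatoma cells carrying a hepatitis C replication reporter with no stimulus; test concentration not given here.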 The settings on record: Huh7 HCV replicon, higher = more signal, called active from +8 up or from −8 down. For orientation: ATP-based viability assays read luminescence as a measure of living cells.
Assay [3] is described as follows: P. aeruginosa biofilm formation inhibitors, primary screen, PAO1 strain, BacTiter-Glo luminescence, LB-PBS (AID 1144). The following applies: 12 h, higher = more signal.
Assay [4] in a line: CREB reporter modulators without forskolin, primary screen, cell-based, PC12, CRE-LacZ reporter, unstimulated (AID 1145). The following applies: no forskolin, luminescence, 4.5 h, higher = more signal, called active from +8 up or from −8 down.
A short description of assay [5]: CREB reporter modulators under forskolin, primary screen, cell-based, PC12, CRE-LacZ reporter, forskolin-stimulated (AID 1146).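 Also: PC12 cells with 6xCRE LacZ reporter stimulated by forskolin 10 µM; beta-galactosidase reporter signal reflecting CREB driven transcription.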 The following applies: luminescence, 4.5 h, higher = more signal, called active from +8 up or from −8 down.
The target in assay [6] is Streptavidin (Streptomyces avidinii) (UniProt P22629). In words: streptavidin binders on small-molecule microarray, primary screen, artefact control for SMM compound annotation, biophysical, 635/667 nm fluorescence (AID 1147).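 Also: signal reflects streptavidin binding to arrayed compounds as a control protein.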 The following applies: streptavidin binding, higher = more signal.
Assay [7] can be described thus: small-molecule binders of probe aInhba, primary screen, biochemical, small-molecule microarray, 635/667 nm fluorescence (AID 1148).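 Also: score merges 667nm spot fluorescence with signal-to-noise for antibody binding to printed compounds.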 The settings on record: higher = more signal.
Assay [8] deals with Torsin-1A (Homo sapiens) (UniProt O14656). Description: torsin A binders from cell lysate, primary screen, small-molecule microarray, wild-type, 635/667 nm (AID 1149). The settings on record: COS7 hTOR1A-WT lysate, 635 nm fluorescence, higher = more signal.
The target is the same in assay [9]. In words: small-molecule binders of mutant TOR1A in lysate, primary screen, cell lysate, small-molecule microarray, COS7 lysate, 635/667 nm fluorescence (AID 1150).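 Also: score pools 667 nm emission and signal to noise measuring lysate protein binding.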 The following applies: COS7 hTOR1A mutant lysate, 635 nm fluorescence, higher = more signal.
The test system of assay [10] is Sonic hedgehog protein (Shh). In words: small-molecule binders of Shh protein, primary screen, biochemical, small-molecule microarray, 635/667 nm fluorescence (AID 1151).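 Also: Shh protein binding to compounds spotted on small-molecule microarray slides; score combines spot fluorescence intensity with signal-to-noise across triplicate slides.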 The following applies: small-molecule microarray binding, 635 nm fluorescence; higher = more signal.
Assay [11] is described as follows: E. coli DRC41 culture turbidity changes, primary screen, E. coli filamentation inducer project, strain DRC41, OD650, 48 h (AID 1152).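 Also: E. coli MC1000 strain DRC41 lacking acrAB efflux pump and sulA.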 The settings on record: E. coli DRC41 (acrAB sulA), higher = more signal, called active from +8 up or from −8 down.
Assay [12] in a line: small-molecule binders of probe aLefty1, primary screen, biochemical, small-molecule microarray, 635/667 nm fluorescence (AID 1153).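 Also: score merges spot fluorescence with signal-to-noise ratio from the scanned slide images.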 The following applies: higher = more signal.
Assay [13] is described as follows: PSAC antagonists in infected red cells, primary screen, cell-based, P. falciparum Indochina, OD700, 1 h (AID 1154). The settings on record: P. falciparum Indochina infected RBC osmotic lysis, higher = more signal, called active from +8 up or from −8 down.
Assay [14] is described as follows: PSAC antagonists in infected red cells, primary screen, cell-based, P. falciparum Indochina, OD700, 2 h (AID 1155).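 Also: lysis reports solute entry through the parasite surface anion channel PSAC; channel blockers reduce lysis of infected cells.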 The following applies: P. falciparum Indochina infected erythrocytes, osmotic lysis OD700; higher = more signal, called active from +8 up or from −8 down.
Assay [15] is described as follows: osmotic lysis modulators in infected erythrocytes, primary screen, PSAC antagonist project, cell-based, P. falciparum Indochina, OD700, 3 h (AID 1156). The following applies: higher = more signal, called active from +8 up or from −8 down.
Assay [16] can be described thus: PSAC antagonists in infected red cells, primary screen, cell-based, P. falciparum Indochina, OD700, 18 h (AID 1157). The settings on record: P. falciparum Indochina infected erythrocytes, osmotic lysis OD700, 18 h; higher = more signal, called active from +8 up or from −8 down.
The nature of assay [17]: modulators of S6 phosphorylation in cells, primary screen, cell-based, A549, cytoblot, luminescence, serum-stimulated (AID 1158).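 Also: serum-stimulated A549 lung adenocarcinoma cells; signal is phosphorylated S6 detected by cytoblot immunostaining with HRP secondary.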 The following applies: A549 phospho-S6 cytoblot, 5 h, higher = more signal.
Assay [18] concerns the target NADPH oxidase 2 (Homo sapiens) (UniProt P04839). In words: NOX2-dependent H2O2 signal modulators, primary screen, NOX inhibitor project, cell-based, HEK293-NOX2, PMA-stimulated, Amplex Red fluorescence (AID 1159). Also: test concentration not given here. The following applies: 45 min, higher = more signal, called active from +8 up or from −8 down.
Assay [19] deals with NADPH oxidase 4 (Homo sapiens) (UniProt Q9NPH5). In words: NOX4-dependent H2O2 signal modulators, primary screen, NOX inhibitor project, cell-based, HEK293-NOX4, tetracycline-induced, Amplex Red fluorescence (AID 1160). The following applies: 45 min, higher = more signal, called active from +8 up or from −8 down.
Assay [20] concerns the target NADPH oxidase 5 (Homo sapiens) (UniProt Q96PH1). Description: NOX5-dependent H2O2 signal modulators, primary screen, NOX inhibitor project, cell-based, HEK293-NOX5, Amplex Red fluorescence (AID 1161). The settings on record: HEK293-NOX5, ionomycin, 45 min, higher = more signal.

The text below walks through data of PubChem BioAssay.

The source made the active and inactive calls. Unless noted, no rule for the calls is given here.

Sequence of Streptavidin (Streptomyces avidinii) (P22629 whole entry, looked up): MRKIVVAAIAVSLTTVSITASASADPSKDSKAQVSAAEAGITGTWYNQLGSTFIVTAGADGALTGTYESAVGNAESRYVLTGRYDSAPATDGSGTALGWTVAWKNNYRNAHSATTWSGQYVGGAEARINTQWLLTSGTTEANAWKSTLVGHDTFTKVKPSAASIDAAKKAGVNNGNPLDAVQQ
Sequence of NADPH oxidase 4 (Homo sapiens) (Q9NPH5 whole entry, looked up): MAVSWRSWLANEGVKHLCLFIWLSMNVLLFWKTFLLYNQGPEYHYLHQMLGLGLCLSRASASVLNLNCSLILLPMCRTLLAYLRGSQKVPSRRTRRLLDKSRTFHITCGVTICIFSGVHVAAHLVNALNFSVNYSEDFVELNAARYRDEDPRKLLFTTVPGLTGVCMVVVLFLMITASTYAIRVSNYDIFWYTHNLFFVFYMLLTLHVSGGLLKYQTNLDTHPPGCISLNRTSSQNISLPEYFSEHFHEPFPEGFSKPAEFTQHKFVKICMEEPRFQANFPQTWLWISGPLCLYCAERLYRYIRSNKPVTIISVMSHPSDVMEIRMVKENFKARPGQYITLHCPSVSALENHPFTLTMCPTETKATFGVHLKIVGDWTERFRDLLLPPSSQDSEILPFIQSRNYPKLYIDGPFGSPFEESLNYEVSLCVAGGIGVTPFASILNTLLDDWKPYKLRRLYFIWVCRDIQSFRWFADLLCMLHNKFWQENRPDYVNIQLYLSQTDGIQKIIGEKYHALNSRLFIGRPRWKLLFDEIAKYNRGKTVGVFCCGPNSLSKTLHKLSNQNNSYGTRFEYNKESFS
Sequence of NADPH oxidase 2 (Homo sapiens) (P04839 whole entry, looked up): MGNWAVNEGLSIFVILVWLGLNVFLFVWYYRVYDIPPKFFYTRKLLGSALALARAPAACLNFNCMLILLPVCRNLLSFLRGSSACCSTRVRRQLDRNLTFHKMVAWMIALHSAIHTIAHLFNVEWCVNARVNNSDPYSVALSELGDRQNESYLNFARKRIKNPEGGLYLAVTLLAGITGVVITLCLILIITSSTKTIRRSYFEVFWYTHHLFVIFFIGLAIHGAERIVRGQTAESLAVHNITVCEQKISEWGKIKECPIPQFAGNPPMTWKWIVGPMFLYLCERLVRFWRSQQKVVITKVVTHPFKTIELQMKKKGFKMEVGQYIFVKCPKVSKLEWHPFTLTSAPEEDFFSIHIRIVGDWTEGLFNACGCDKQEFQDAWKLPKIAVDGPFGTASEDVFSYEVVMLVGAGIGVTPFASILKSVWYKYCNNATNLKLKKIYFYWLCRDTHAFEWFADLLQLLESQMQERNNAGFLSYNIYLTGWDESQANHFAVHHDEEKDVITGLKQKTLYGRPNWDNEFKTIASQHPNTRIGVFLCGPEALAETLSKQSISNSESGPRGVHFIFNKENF
Sequence of NADPH oxidase 5 (Homo sapiens) (Q96PH1 whole entry, looked up): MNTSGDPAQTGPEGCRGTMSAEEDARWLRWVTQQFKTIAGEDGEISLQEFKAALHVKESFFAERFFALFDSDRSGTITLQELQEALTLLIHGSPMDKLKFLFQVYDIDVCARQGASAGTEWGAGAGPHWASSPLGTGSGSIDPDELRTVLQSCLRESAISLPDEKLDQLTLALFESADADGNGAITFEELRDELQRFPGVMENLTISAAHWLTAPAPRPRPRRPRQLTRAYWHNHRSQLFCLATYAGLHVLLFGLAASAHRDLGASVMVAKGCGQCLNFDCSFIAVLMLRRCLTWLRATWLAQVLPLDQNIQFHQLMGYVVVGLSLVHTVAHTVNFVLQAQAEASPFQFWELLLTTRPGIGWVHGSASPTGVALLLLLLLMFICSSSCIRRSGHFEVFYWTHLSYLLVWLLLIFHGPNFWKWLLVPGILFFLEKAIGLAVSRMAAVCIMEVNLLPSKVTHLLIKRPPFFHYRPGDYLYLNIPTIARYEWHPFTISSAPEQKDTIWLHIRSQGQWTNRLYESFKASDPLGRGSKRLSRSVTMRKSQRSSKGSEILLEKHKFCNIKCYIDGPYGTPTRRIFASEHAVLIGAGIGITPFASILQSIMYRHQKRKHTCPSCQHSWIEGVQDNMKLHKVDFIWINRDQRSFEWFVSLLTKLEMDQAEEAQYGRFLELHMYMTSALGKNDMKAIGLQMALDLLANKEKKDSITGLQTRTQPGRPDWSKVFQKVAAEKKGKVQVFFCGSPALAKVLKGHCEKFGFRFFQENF
Sequence of Torsin-1A (Homo sapiens) (O14656 whole entry, looked up): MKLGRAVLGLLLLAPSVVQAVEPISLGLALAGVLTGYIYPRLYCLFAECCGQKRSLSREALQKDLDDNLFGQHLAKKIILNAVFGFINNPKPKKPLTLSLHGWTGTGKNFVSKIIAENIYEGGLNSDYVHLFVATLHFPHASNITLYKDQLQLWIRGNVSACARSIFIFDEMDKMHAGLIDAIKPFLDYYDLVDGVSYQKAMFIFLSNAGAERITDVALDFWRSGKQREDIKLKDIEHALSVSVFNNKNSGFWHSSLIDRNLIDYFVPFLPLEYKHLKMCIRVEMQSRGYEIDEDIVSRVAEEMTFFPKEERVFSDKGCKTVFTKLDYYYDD

Take `C[C@H]1C2[C@H](Cc3ccccc3)NC(=O)[C@]23C(=O)N[C@@H](Cc2ccccc2)C(=O)N2CCC[C@H]2C(=O)NC/C=C/CC/C=C/C3[C@@H]2O[C@]12C` (stereo not given in full): the composite z-score was 0.241 in [1]; -0.423 in assay [6]; -0.0986 in assay [7]; -0.0723 in the assay with Torsin-1A (Homo sapiens) [8]; 0.49 with Torsin-1A (Homo sapiens) [9]; 0.975 in assay [10]. The same molecule came in with a composite z-score in assay [12] of 0.32. Moreover, the z-score is -2.38 (inactive) in assay [2]; -0.165 (inactive) in assay [3]; 0.941 (inactive) in assay [4]; -0.688 (inactive) in assay [5]; -0.488 (inactive) in [11]; 1.13 (inactive) in [13]. Besides, the z-score was 0.186 (inactive) in assay [14]; 0.0233 (inactive) in assay [15]; 0.599 (inactive) in assay [16]; -0.191 in [17]; 1.25 (inactive) in assay [18]; 1.11 (inactive) in assay [19]. Further, the z-score in assay [20] worked out at 1.25.

Turning to `CC(C)[Si](C#Cc1ccccc1)(O[C@H](c1ccccc1)c1cn(Cc2ccccc2)nn1)C(C)C`, the composite z-score in assay [1] was -0.0899; in assay [6], 0.983; in assay [7] it was -0.222; with Torsin-1A (Homo sapiens) [8], 0.555; with Torsin-1A (Homo sapiens) [9], 0.841; in [10], 0.375. In assay [12], this molecule had a composite z-score of -0.275. For the same molecule, the z-score in [2] is -2.32 (inactive); in [3], -0.519 (inactive); in assay [4] it was -0.635 (inactive); in assay [5] it was -1.08 (inactive); in assay [11] it was 1.57 (inactive); in assay [13], 1.66 (inactive). For the same molecule, the z-score in [14] was 1.53 (inactive); in assay [15] it was -1.39 (inactive); in assay [16], 0.554 (inactive); in assay [17], 0.0866; in [18], 0.789 (inactive); in assay [19], -1.18 (inactive). Besides, the z-score in assay [20] was -2.98.

Consider `COCCCNC(=O)[C@@]1(Cc2ccccc2I)c2ccccc2C(=O)N(C2CCCCC2)[C@H]1c1ccc(CO)cc1`, for which the composite z-score was 0.665 in [1]; -0.0972 in assay [6]; 0.115 in assay [7]; -0.0751 with Torsin-1A (Homo sapiens) [8]; 0.646 with Torsin-1A (Homo sapiens) [9]; 1.04 in assay [10]. Also, the composite z-score in assay [12] was found to be 0.293. For the same molecule, the z-score in assay [2] is -4.51 (inactive); in [3] it was -1.54 (inactive); in [4], 0.468 (inactive); in assay [5], -0.175 (inactive); in assay [11], 0.0773 (inactive); in [13], 8.09 (active). Also, the z-score in assay [14] is 0.695 (inactive); in [15], 2.44 (inactive); in assay [16] it was 0.623 (inactive); in assay [17], 0.453; in assay [18], 0.392 (inactive); in assay [19], -1.2 (inactive). Further, in [20], the z-score was -3.06.

As for `CCOC(=O)C[C@H]1[C@H](OC(=O)Cc2ccc3c(c2)OCO3)[C@@H](NC(=O)CC(C)C)c2cc(OCCCO)ccc2N1C(=O)c1ccc2ccccc2n1`, the composite z-score in assay [1] is 0.25; in assay [6], 0.23; in assay [7] it was -0.0331; in the assay with Torsin-1A (Homo sapiens) [8] it was 0.384; with Torsin-1A (Homo sapiens) [9], -0.147; in assay [10], 0.458. For the same molecule, the composite z-score in [12] worked out at 0.0004. The z-score in [2] is -3.23 (inactive); in assay [3], 0.0536 (inactive); in assay [4], 7.92 (inactive); in [5], 0.812 (inactive); in assay [11] it was 0.685 (inactive); in [13], 2.75 (inactive). Also, the z-score is -1.19 (inactive) in [14]; -0.161 (inactive) in [15]; -2.54 (inactive) in assay [16]; 0.806 in assay [17]; 0.0707 (inactive) in assay [18]; -0.356 (inactive) in assay [19]. Besides, the z-score in [20] was -1.54.
